# Source: PubChem BioAssay (NCI)
# “And” between values parts separate entries of the source, which are not always exact repeats. Identical values can stand only once. This is part of a sample that, as a whole, favours compounds with a hit. Of some 83,000 tested, about 20% had one in any assay.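 Growth was measured after 48 h exposure to one concentration of compound in 96-well plates. Values under 10 count as active.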 A number with no mark means an inactive call. The source made the active and inactive calls.
# Legend:
# Assay in all cases: NCI-60 one-dose screen, 48 h (100 = growth as untreated, 0 = no growth, -100 = all killed)
# T-47D breast = conditions: 10 µM unless noted
# BT-549 breast = test system: BT-549 breast
# MDA-MB-435 melanoma = test system: MDA-MB-435 melanoma
# SW-620 colon = test system: SW-620 colon
# MCF7 breast = test system: MCF7 breast
# HCT-116 colon = test system: HCT-116 colon
# HCC-2998 colon = test system: HCC-2998 colon
# KM12 colon = test system: KM12 colon
smiles,measurement,setting,value
O=C(NC(CSSCC(NC(=O)OCc1ccccc1)C(=O)O)C(=O)O)OCc1ccccc1 (centres undefined),growth,T-47D breast,79.1% and 82.4%
same,growth,BT-549 breast; 10 µM unless noted,109% and 81.3%
same,growth,MDA-MB-435 melanoma; 10 µM unless noted,96% and 100%
same,growth,SW-620 colon; 10 µM unless noted,94.3% and 106%
same,growth,MCF7 breast; 10 µM unless noted,94.3% and 93.2%
same,growth,HCT-116 colon; 10 µM unless noted,98.4% and 74.7%
same,growth,HCC-2998 colon; 10 µM unless noted,110% and 96.2%
same,growth,KM12 colon; 10 µM unless noted,95.4% and 106%
CCN(CC)CCO/N=C1\CC(c2ccc(OC)c(OC)c2)Oc2ccccc21 (centres undefined),growth,T-47D breast,89.4%
same,growth,BT-549 breast; 10 µM unless noted,94%
same,growth,MDA-MB-435 melanoma; 10 µM unless noted,100%
same,growth,SW-620 colon; 10 µM unless noted,90.3%
same,growth,MCF7 breast; 10 µM unless noted,89.4%
same,growth,HCT-116 colon; 10 µM unless noted,84.1%
same,growth,HCC-2998 colon; 10 µM unless noted,109%
CN(C=O)c1ccccc1,growth,T-47D breast,86.7%
same,growth,BT-549 breast; 10 µM unless noted,93.1%
same,growth,MDA-MB-435 melanoma; 10 µM unless noted,102%
same,growth,SW-620 colon; 10 µM unless noted,104%
same,growth,MCF7 breast; 10 µM unless noted,87.4%
same,growth,HCT-116 colon; 10 µM unless noted,89%
same,growth,HCC-2998 colon; 10 µM unless noted,101%
S=c1nc[nH]c2nc[nH]c12,growth,T-47D breast,18.6%
same,growth,BT-549 breast; 10 µM,62%
same,growth,BT-549 breast; 50 µM,64.4%
same,growth,MDA-MB-435 melanoma; 10 µM,15.3%
same,growth,MDA-MB-435 melanoma; 50 µM,13.8%
same,growth,SW-620 colon; 10 µM,34.6%
same,growth,SW-620 colon; 50 µM,21.5%
same,growth,MCF7 breast; 10 µM,10.7%
same,growth,MCF7 breast; 50 µM,6.35% (active)
same,growth,MCF7 breast; 750 µM,4.16% (active) and -35.5% (active)
same,growth,HCT-116 colon; 10 µM,19.2%
same,growth,HCT-116 colon; 50 µM,28.3%
same,growth,HCC-2998 colon; 10 µM,23.2%
same,growth,HCC-2998 colon; 50 µM,31%
same,growth,KM12 colon; 10 µM,35.4%
same,growth,KM12 colon; 50 µM,14.9%
Nc1ccc(O)c(C(=O)O)c1,growth,T-47D breast,95% and 104% and 106%
same,growth,BT-549 breast; 10 µM unless noted,76.3% and 111% and 92.6%
same,growth,MDA-MB-435 melanoma; 10 µM unless noted,99.8% and 101% and 108%
same,growth,SW-620 colon; 10 µM unless noted,96.7% and 94.1% and 103%
same,growth,MCF7 breast; 10 µM unless noted,86.4% and 102% and 107%
same,growth,HCT-116 colon; 10 µM unless noted,98.7% and 99.9% and 85.5%
same,growth,HCC-2998 colon; 10 µM unless noted,107% and 104% and 99.9%
CC(=O)Oc1cc(C(C)C)c(OCCN(C)C)cc1C,growth,T-47D breast,90% and 86.2%
same,growth,BT-549 breast; 10 µM unless noted,119% and 100%
same,growth,MDA-MB-435 melanoma; 10 µM unless noted,99.2% and 99.4%
same,growth,SW-620 colon; 10 µM unless noted,104% and 100%
same,growth,MCF7 breast; 10 µM unless noted,109% and 95.7%
same,growth,HCT-116 colon; 10 µM unless noted,107% and 102%
same,growth,HCC-2998 colon; 10 µM unless noted,99.6% and 113%
COc1ccc(CCl)c(C)c1OC,growth,T-47D breast,102%
same,growth,BT-549 breast; 10 µM unless noted,105%
same,growth,MDA-MB-435 melanoma; 10 µM unless noted,108%
same,growth,SW-620 colon; 10 µM unless noted,101%
same,growth,MCF7 breast; 10 µM unless noted,103%
same,growth,HCT-116 colon; 10 µM unless noted,99.6%
same,growth,HCC-2998 colon; 10 µM unless noted,100%
same,growth,KM12 colon; 10 µM unless noted,101%
CC(O)CCNC(c1ccccc1)C(O)c1ccccc1 (centres undefined),growth,T-47D breast,99.2%
same,growth,BT-549 breast; 10 µM unless noted,110%
same,growth,MDA-MB-435 melanoma; 10 µM unless noted,112%
same,growth,SW-620 colon; 10 µM unless noted,110%
same,growth,MCF7 breast; 10 µM unless noted,99.9%
same,growth,HCT-116 colon; 10 µM unless noted,100%
same,growth,HCC-2998 colon; 10 µM unless noted,111%
Nc1ccccc1SC1CC(=O)N(c2ccc(I)cc2)C1=O (centres undefined),growth,T-47D breast,82.3%
same,growth,BT-549 breast; 10 µM unless noted,91.6%
same,growth,MDA-MB-435 melanoma; 10 µM unless noted,91.8%
same,growth,SW-620 colon; 10 µM unless noted,93.3%
same,growth,MCF7 breast; 10 µM unless noted,86.5%
same,growth,HCT-116 colon; 10 µM unless noted,95.3%
same,growth,HCC-2998 colon; 10 µM unless noted,103%
Nc1c(Cl)cc2c(c1Br)C(=O)c1ccccc1C2=O,growth,T-47D breast,76%
same,growth,BT-549 breast; 10 µM unless noted,114%
same,growth,MDA-MB-435 melanoma; 10 µM unless noted,105%
same,growth,SW-620 colon; 10 µM unless noted,99.6%
same,growth,MCF7 breast; 10 µM unless noted,99.8%
same,growth,HCT-116 colon; 10 µM unless noted,96.7%
same,growth,HCC-2998 colon; 10 µM unless noted,101%
CCOC(=O)c1csc(N)n1,growth,T-47D breast,104% and 98.5%
same,growth,BT-549 breast; 10 µM unless noted,102% and 105%
same,growth,MDA-MB-435 melanoma; 10 µM unless noted,99% and 102%
same,growth,SW-620 colon; 10 µM unless noted,104% and 103%
same,growth,MCF7 breast; 10 µM unless noted,91.8% and 90.8%
same,growth,HCT-116 colon; 10 µM unless noted,107% and 99.4%
same,growth,HCC-2998 colon; 10 µM unless noted,115% and 101%
CC1NC(C)c2ccc3ccccc3c2O1 (centres undefined),growth,T-47D breast,108%
same,growth,BT-549 breast; 10 µM unless noted,107%
same,growth,MDA-MB-435 melanoma; 10 µM unless noted,111%
same,growth,SW-620 colon; 10 µM unless noted,111%
same,growth,MCF7 breast; 10 µM unless noted,92%
same,growth,HCT-116 colon; 10 µM unless noted,102%
same,growth,HCC-2998 colon; 10 µM unless noted,110%
same,growth,KM12 colon; 10 µM unless noted,111%
COc1ccc(-n2[nH]c3c(cnc4ccccc43)c2=O)cc1,growth,T-47D breast,88.3%
same,growth,BT-549 breast; 10 µM unless noted,90% and 95.4%
same,growth,MDA-MB-435 melanoma; 10 µM unless noted,94.7% and 97.3%
same,growth,SW-620 colon; 10 µM unless noted,106% and 103%
same,growth,MCF7 breast; 10 µM unless noted,98.8% and 93.1%
same,growth,HCT-116 colon; 10 µM unless noted,90.5% and 95.1%
same,growth,HCC-2998 colon; 10 µM unless noted,69.2% and 107%
same,growth,KM12 colon; 10 µM unless noted,99.1% and 97.7%
